Measurements: PubChem BioAssay AID624305 (National Center for Advancing Translational Sciences (NCATS), 2012)
Inconclusive results are not listed. Active and inactive are the calls of the source. The call rests on the fitted dose curve; in most records, active means well fitted activation curve with a large enough effect; inconclusive means small, poorly fitted or top-dose-only effect; inactive means no such curve, though single readings can be large or run the other way.

experiment: qHTS assay for re-activators of p53 using a Luc reporter: Hit Validation; settings: p53-responsive luciferase reporter cells, luminescence, H1299 line expressing heat-sensitive Ala138Val p53; series mostly up to 46.1 µM; activation: at the top concentration; further: nearly all actives have a fitted effect of over 75% in size; on activation: 0% is about no effect
How it was run: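 H1299 (p53-null) cells stably carrying p53-A138V and a BP100-luciferase reporter, 1000 cells/well, treated 24 h at 37 deg C. Compounds at several concentrations, 1:5 dilution; nocodazole control; luminescence read after 10 min with detection reagent.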
Potency means the concentration at half of the fitted maximal effect.

activation, inactive:
Clc1ccc(OCc2nc(-c3ccccn3)n[nH]2)cc1 -5.21%, Cc1ccc2nc(N3C(=O)C(O)=C(C(=O)c4ccc(C)o4)C3c3ccco3)sc2c1 (stereo not drawn) -2.6%, Cc1cccc(NC2SC(=O)N(c3ccccc3)C2=O)c1 (stereo not drawn) 41.1%, Cc1ccc(C(=O)CC(Nc2ccc(F)cc2)c2ccccc2)cc1 (stereo not drawn) 35.9%, COCC(=O)Nc1nnc(COc2ccccc2)s1 28.6%, c1ccc(Oc2cc(-n3cncn3)ncn2)cc1 30.2%, COc1cc(C2=NOC(C(=O)NCc3ccc(F)cc3)C2)cc(OC)c1OC (stereo not drawn) 26.6%, Cc1ccc(C)n1-c1sc2c(c1C(=O)O)CCCC2 16.1%, COc1ccc(N=C(N)SCc2ccccn2)cc1 28.6%, CCOc1ccc(S(=O)(=O)c2c(C(=O)c3ccc(C)cc3)cnc3cc4c(cc23)OCCO4)cc1 -37%, Cc1noc(C)c1C(=O)Nc1nc(-c2ccc(F)cc2)cs1 -25% [at 9.22 µM], COc1ccc(C(C#N)N2N=C(c3ccccc3)CC2c2ccccc2)cc1OC (stereo not drawn) -1.56%, NC(=O)c1ccc(-n2c(CCC(=O)O)ccc2-c2cccs2)cc1 -8.33%, N#CC1=C(N)N2C(=C(C#N)C13CCCCC3)SC1CCCCC12O (stereo not drawn) -17.2%, O=C(NNC(=O)c1cccnc1SCc1cccc([N+](=O)[O-])c1)c1ccccn1 31.8%, COc1ccc(N2C(=O)CC(Cc3ccc(Br)cc3)C2=O)cc1 (stereo not drawn) -1.56%, NNc1nc(NCc2ccccc2)nc(N2CCOCC2)n1 -7.29%, COc1ccc(-n2nc([N+](=O)[O-])c(=NCc3ccco3)n2O)cc1 39.6%, O=C1CCCC(O)=C1N=Nc1c(Cl)cc(Cl)cc1Cl 26.6%, Cc1noc(C)c1C(=O)OCC(=O)N1CCc2ccccc21 12%, CN(Cc1ccccc1)C(=O)CNC(=O)Cn1cnc2ccccc2c1=O -2.08%, CC(C)CC(NC(=O)C1CCC(=O)N1)C(=O)NC(CC(C)C)C(=O)N1CCCC1C(N)=O (stereo not drawn) -19.8%, COc1nnc(-c2ccc(C)c(S(=O)(=O)N(C)C)c2)c2ccccc12 -20.3%, O=C(O)CCCC(=O)NCCc1ccncc1 -83.3%, COc1ccc(N2CCN(C(=O)COC(=O)c3ccc(OC(F)F)cc3)CC2)cc1 -10.9%

Potency, active:
Cc1cc(N2CCCCC2)n2ncc(-c3ccc(Cl)cc3)c2n1 0.82 µM, CN(C)c1ccc(N=Cc2nc(-c3ccccc3)oc2OC(=O)c2cccc(Cl)c2)cc1 2.06 µM, Cc1ccc(-c2nc(-c3cccnc3)no2)c(C)c1 4.61 µM, Clc1ccc(-c2nnc(N3CCCC3)nn2)cc1 0.731 µM, N#C/C(=C/c1ccccc1[N+](=O)[O-])c1nc(C2CC2)cs1 5.8 µM, COc1ccc(/C(N)=N/OC(=O)c2cccs2)cc1 5.17 µM, COc1cccc(/C=N/Nc2ccc([N+](=O)[O-])cn2)c1O 9.2 µM, O=C(/C=C/c1ccco1)Nc1ccccn1 2.31 µM, CC(=O)Oc1ccc(Cl)cc1/C=C/c1ccc2ccccc2n1 4.61 µM, CC(=O)c1cc2c(C)c(C(=O)c3ccccc3)oc2cc1O 0.411 µM, COc1ccc(-c2cc(=O)c3ccccc3s2)cc1 4.11 µM, COc1ccc2c(c1)Cc1sc(NC(C)=O)nc1-2 11.6 µM, COc1ccc(-n2cc(-c3ccccc3)[nH]c2=S)cc1 11.6 µM
